In paper PMC7862700, “An all-to-all approach to the identification of sequence-specific readers for epigenetic DNA modifications on cytosine”:

Assays:
Experiment in all cases: DAPPL (digital affinity profiling via proximity ligation, sequencing); 10 mM Tris-HCl pH 7.5, 50 mM NaCl, 1 mM DTT, 4% glycerol, room temperature, 30 min; GST-TFs on glutathione beads, 16-mer random dsDNA library, 0.1% formaldehyde crosslink after washing; high values mean tight binding
[1] = target: T1, FLI1 (Homo sapiens, UniProt Q01543 1-452); settings: protein: recombinant; tags: N-terminal GST; dsDNA, one strand shown
T1 sequence: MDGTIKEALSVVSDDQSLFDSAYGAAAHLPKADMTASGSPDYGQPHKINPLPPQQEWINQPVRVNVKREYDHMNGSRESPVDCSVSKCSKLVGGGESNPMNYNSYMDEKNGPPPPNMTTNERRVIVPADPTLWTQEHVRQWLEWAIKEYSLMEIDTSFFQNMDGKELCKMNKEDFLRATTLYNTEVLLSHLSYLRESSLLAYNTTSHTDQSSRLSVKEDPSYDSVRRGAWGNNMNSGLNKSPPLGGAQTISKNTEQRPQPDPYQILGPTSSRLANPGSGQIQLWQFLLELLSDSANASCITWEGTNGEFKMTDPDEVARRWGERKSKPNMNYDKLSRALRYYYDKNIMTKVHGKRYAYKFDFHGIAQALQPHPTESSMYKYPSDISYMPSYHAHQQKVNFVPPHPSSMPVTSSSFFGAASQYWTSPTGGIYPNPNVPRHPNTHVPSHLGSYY
Summary of the method: (§1)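 Human transcription factors carrying a GST fusion were produced in yeast, bound to glutathione beads, tagged with DNA barcodes and pooled together with a tag-only sample. Each pool was held with 200 nmole of a random double-stranded 16-mer DNA library in Tris/NaCl/DTT/glycerol buffer for 30 min at room temperature, then washed, crosslinked in 0.1% formaldehyde, proximity-ligated with BsaI/T4 ligase (1 h, 37 °C), PCR-amplified and sequenced on an Illumina NextSeq500. Binding signal is the read frequency of each hexamer for a given factor divided by its frequency in the tag-only sample.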

[2] = target: T2, ELK1 (Homo sapiens, UniProt P19419 1-428); settings: protein: recombinant; tags: N-terminal GST; dsDNA, one strand shown
T2 sequence: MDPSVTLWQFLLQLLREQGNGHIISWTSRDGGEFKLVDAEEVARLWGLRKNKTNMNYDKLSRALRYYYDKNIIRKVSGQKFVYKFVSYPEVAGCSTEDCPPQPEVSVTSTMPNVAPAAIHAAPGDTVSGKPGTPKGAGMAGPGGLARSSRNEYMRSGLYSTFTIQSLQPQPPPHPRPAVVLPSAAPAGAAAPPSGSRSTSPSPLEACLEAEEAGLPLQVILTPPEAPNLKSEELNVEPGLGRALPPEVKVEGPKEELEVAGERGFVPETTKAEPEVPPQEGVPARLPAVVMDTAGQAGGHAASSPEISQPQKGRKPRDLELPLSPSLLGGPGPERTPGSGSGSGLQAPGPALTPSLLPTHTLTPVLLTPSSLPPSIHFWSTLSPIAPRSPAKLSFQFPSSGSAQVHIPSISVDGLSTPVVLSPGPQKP
Summary of the method: as §1

[3] = target: T3, GABPA (Homo sapiens, UniProt Q06546 1-454); settings: protein: recombinant; tags: N-terminal GST; dsDNA, one strand shown
T3 sequence: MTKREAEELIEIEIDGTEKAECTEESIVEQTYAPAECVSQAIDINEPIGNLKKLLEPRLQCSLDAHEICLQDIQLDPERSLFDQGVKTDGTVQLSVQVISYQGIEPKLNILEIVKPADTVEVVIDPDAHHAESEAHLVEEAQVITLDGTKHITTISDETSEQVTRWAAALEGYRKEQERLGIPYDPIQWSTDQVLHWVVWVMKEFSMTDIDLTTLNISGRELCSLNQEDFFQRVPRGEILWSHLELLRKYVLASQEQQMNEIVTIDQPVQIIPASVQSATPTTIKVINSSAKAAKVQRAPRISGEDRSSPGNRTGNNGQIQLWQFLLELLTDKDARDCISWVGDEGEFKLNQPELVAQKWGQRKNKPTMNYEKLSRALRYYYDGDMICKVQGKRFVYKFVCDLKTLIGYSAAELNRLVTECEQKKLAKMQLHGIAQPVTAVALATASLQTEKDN
Summary of the method: as §1

[4] = target: T4, ERG (Homo sapiens, UniProt P11308 1-479); settings: protein: recombinant; tags: N-terminal GST; dsDNA, one strand shown
T4 sequence: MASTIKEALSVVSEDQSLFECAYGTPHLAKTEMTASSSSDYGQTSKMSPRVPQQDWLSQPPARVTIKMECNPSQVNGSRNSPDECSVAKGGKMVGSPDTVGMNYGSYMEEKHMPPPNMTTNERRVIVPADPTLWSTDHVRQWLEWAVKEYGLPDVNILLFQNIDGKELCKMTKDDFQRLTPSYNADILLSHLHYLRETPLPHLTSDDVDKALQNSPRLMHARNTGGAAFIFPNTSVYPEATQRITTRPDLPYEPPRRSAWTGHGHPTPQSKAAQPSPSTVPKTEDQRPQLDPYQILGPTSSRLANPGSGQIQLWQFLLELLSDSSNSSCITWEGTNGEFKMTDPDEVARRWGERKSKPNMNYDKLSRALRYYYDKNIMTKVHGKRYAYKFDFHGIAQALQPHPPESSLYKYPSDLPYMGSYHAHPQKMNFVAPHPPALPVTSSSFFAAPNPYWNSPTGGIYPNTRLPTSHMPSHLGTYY
Summary of the method: as §1

[5] = target: ELF1 (Homo sapiens, UniProt P32519 1-619); settings: protein: recombinant; tags: N-terminal GST; dsDNA, one strand shown
Sequence of ELF1 (P32519 whole entry): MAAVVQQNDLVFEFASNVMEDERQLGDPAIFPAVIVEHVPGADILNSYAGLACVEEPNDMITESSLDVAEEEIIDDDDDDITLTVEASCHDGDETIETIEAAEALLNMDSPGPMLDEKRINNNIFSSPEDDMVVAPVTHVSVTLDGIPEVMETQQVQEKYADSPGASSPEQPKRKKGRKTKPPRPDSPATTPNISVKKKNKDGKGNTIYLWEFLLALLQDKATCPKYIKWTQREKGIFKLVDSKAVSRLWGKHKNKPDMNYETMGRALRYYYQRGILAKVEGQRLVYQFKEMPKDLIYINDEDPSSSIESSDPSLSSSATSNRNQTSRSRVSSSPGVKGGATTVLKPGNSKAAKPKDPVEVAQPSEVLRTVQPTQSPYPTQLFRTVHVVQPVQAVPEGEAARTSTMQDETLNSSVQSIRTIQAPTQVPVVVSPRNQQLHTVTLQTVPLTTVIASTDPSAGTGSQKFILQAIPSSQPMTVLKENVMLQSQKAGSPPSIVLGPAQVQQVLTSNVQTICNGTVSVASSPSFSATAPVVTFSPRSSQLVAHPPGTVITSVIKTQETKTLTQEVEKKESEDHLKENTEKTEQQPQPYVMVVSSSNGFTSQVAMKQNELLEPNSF
Summary of the method: as §1

[6] = target: T5, EHF (Homo sapiens, UniProt Q9NZC4 1-300); settings: protein: recombinant; tags: N-terminal GST; dsDNA, one strand shown
T5 sequence: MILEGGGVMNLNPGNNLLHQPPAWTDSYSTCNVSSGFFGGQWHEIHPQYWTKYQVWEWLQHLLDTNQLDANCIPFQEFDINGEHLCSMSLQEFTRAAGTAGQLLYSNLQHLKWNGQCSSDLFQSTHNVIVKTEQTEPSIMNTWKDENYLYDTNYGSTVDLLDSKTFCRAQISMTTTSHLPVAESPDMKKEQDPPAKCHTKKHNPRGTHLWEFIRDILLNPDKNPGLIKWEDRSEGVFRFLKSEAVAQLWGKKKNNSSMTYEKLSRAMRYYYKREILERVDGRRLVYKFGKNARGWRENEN
Summary of the method: as §1

[7] = target: SPI1 (Homo sapiens, UniProt P17947 1-270); settings: protein: recombinant; tags: N-terminal GST; dsDNA, one strand shown
Summary of the method: as §1

[8] = target: SPIB (Homo sapiens, UniProt Q01892 1-262); settings: protein: recombinant; tags: N-terminal GST; dsDNA, one strand shown
Sequence of SPIB (Q01892 whole entry): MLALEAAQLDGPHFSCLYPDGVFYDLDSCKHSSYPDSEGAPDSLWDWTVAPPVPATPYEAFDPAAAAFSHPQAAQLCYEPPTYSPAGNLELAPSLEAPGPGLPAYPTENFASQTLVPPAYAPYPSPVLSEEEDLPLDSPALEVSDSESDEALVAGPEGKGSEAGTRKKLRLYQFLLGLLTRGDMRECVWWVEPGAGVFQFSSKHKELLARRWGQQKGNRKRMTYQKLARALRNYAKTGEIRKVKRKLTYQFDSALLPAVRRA
Summary of the method: as §1

[9] = target: T6, ELK3 (Homo sapiens, UniProt P41970 1-407); settings: protein: recombinant; tags: N-terminal GST; dsDNA, one strand shown
T6 sequence: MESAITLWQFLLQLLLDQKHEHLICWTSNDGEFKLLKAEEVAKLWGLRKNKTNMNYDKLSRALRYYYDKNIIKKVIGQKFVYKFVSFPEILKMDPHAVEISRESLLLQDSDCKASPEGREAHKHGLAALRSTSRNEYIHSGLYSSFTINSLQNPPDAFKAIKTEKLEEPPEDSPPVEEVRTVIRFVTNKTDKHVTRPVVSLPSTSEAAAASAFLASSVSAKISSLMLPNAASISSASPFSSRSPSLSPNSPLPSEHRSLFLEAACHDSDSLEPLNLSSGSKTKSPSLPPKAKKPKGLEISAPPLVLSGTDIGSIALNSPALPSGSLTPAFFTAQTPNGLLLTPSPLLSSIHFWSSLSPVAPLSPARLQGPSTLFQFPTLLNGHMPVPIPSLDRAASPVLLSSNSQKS
Summary of the method: as §1

[10] = target: T7, FEV (Homo sapiens, UniProt Q99581 1-238); settings: protein: recombinant; tags: N-terminal GST; dsDNA, one strand shown
T7 sequence: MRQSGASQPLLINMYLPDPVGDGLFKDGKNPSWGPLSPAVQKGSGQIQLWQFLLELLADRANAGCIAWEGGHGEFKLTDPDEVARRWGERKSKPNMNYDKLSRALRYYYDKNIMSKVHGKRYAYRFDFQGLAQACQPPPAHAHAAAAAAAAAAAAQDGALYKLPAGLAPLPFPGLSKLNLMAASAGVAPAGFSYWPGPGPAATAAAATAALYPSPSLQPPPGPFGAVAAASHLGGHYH
Summary of the method: as §1

[11] = target: ETV5 (Homo sapiens, UniProt P41161 1-510); settings: protein: recombinant; tags: N-terminal GST; dsDNA, one strand shown
Sequence of ETV5 (P41161 whole entry): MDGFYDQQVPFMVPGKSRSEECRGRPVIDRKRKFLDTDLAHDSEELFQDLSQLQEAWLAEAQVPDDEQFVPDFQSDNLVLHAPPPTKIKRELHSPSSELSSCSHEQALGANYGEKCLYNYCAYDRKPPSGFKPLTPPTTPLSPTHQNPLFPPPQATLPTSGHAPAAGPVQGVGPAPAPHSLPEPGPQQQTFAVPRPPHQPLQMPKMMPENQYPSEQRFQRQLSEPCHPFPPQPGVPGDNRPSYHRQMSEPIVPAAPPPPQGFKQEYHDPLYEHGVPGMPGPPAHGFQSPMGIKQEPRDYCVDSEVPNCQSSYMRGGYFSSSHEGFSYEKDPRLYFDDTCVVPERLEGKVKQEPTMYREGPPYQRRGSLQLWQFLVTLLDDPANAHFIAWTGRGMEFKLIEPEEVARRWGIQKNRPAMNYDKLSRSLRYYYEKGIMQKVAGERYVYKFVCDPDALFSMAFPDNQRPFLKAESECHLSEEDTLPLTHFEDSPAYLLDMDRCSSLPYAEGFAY
Summary of the method: as §1

[12] = target: HSF1 (Homo sapiens, UniProt Q00613 1-529); settings: protein: recombinant; tags: N-terminal GST; chain copies: 3; dsDNA, one strand shown
Sequence of HSF1 (Q00613 whole entry): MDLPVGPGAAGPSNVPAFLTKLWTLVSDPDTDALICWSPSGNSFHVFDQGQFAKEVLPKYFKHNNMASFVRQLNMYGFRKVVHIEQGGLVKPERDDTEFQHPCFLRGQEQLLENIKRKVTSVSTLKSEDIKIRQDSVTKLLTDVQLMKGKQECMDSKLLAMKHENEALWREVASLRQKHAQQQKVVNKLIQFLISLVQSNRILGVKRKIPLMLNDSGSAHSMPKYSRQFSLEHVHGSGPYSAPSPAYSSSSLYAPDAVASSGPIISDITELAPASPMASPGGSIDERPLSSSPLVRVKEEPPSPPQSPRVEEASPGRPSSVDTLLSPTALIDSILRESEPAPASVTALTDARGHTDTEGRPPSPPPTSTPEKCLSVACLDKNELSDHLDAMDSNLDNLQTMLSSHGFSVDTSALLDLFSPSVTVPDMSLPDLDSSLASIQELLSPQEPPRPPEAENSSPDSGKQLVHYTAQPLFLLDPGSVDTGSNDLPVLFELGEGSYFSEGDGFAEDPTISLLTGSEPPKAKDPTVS
Summary of the method: as §1

[13] = target: T8, SPIC (Homo sapiens, UniProt Q8N5J4 1-248); settings: protein: recombinant; tags: N-terminal GST; dsDNA, one strand shown
T8 sequence: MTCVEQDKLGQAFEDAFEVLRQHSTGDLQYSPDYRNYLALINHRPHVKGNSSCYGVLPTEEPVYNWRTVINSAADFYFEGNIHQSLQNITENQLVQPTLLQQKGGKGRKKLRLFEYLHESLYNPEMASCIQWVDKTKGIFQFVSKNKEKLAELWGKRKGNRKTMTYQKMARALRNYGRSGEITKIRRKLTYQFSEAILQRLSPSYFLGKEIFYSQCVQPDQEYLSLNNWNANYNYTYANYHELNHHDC
Summary of the method: as §1

[14] = target: ELF4 (Homo sapiens, UniProt Q99607 1-663); settings: protein: recombinant; tags: N-terminal GST; dsDNA, one strand shown
Sequence of ELF4 (Q99607 whole entry): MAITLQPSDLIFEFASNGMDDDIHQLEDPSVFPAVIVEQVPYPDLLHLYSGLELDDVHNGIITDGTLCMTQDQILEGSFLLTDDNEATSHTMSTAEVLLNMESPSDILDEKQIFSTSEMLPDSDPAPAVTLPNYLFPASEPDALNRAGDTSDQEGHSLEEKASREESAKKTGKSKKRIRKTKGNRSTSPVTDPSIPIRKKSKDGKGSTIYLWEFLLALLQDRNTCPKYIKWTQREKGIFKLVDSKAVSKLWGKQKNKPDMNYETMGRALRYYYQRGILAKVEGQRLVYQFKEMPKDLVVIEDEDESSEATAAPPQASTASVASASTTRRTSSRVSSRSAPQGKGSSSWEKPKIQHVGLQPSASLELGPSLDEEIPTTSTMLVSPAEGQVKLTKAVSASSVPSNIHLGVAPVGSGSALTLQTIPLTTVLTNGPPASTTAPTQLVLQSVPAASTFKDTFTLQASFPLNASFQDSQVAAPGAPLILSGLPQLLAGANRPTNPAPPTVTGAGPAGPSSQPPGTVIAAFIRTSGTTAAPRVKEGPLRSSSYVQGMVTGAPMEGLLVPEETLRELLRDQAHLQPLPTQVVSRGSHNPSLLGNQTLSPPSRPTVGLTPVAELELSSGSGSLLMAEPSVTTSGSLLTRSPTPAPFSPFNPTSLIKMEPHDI
Summary of the method: as §1

[15] = target: T9, ELK4 (Homo sapiens, UniProt P28324-2 1-405); settings: protein: recombinant; tags: N-terminal GST; dsDNA, one strand shown
T9 sequence: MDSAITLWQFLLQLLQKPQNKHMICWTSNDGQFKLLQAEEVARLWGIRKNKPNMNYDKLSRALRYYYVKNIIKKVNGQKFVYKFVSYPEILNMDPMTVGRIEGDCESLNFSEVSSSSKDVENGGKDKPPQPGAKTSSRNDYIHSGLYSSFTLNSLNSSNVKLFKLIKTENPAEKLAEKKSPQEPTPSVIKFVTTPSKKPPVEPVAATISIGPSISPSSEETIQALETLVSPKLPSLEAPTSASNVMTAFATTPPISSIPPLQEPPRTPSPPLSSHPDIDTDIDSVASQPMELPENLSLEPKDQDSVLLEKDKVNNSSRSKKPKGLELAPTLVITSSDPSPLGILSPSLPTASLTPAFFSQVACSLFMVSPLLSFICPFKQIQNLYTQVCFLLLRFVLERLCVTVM
Summary of the method: as §1

[16] = target: T10, ETV2 (Homo sapiens, UniProt O00321 1-342); settings: protein: recombinant; tags: N-terminal GST; dsDNA, one strand shown
T10 sequence: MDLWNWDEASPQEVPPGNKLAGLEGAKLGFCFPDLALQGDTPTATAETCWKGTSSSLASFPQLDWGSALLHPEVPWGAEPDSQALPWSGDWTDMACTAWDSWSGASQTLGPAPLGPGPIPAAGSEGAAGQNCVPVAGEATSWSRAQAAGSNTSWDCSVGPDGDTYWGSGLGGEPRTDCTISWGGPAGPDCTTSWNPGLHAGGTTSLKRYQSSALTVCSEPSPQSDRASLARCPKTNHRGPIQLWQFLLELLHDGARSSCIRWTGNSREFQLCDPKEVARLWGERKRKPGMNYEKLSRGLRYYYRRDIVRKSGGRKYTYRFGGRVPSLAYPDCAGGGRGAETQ
Summary of the method: as §1

[17] = target: T11, ELF3 (Homo sapiens, UniProt P78545 1-371); settings: protein: recombinant; tags: N-terminal GST; dsDNA, one strand shown
T11 sequence: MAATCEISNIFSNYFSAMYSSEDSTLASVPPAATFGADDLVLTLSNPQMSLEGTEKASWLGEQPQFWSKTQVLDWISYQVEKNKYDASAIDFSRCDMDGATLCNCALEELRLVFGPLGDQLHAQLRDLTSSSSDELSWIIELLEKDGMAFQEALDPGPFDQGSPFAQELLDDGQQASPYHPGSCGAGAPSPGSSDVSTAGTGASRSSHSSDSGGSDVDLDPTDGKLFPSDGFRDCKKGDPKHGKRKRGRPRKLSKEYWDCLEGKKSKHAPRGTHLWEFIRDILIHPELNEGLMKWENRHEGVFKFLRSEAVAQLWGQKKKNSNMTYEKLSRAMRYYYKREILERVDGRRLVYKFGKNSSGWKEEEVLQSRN
Summary of the method: as §1

[18] = target: CRX (Homo sapiens, UniProt O43186 1-299); settings: protein: recombinant; tags: N-terminal GST; dsDNA, one strand shown
Sequence of CRX (O43186 whole entry): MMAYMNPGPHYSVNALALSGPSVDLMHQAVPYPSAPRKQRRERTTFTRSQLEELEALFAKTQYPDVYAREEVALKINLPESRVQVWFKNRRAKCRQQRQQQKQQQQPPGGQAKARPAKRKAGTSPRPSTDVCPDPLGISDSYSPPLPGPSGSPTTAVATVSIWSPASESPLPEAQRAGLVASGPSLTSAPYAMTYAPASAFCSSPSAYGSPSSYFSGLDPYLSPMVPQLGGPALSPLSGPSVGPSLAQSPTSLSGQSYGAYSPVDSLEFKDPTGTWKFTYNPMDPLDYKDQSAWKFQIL
Summary of the method: as §1

[19] = target: ETV1 (Homo sapiens, UniProt P50549 1-477); settings: protein: recombinant; tags: N-terminal GST; dsDNA, one strand shown
Sequence of ETV1 (P50549 whole entry): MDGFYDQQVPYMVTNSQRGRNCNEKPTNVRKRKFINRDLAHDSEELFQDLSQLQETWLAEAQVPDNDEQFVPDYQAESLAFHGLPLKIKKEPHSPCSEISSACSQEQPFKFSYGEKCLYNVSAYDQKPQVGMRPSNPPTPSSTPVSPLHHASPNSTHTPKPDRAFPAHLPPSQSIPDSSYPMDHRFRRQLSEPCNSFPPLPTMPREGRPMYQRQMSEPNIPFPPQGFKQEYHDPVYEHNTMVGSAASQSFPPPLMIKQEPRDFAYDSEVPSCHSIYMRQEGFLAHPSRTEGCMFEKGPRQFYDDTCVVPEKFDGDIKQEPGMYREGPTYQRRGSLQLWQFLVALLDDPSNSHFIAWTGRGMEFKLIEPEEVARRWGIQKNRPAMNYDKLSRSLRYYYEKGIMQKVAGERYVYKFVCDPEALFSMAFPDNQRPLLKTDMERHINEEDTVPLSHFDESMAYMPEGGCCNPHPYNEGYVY
Summary of the method: as §1

## AACCCG
[1]
  binding signal: 1.36 fold enrichment (6-mer frequency, TF over GST control)
[2]
  binding signal: 1.44 fold enrichment (6-mer frequency, TF over GST control)
[3]
  binding signal: 1.31 fold enrichment (6-mer frequency, TF over GST control)
[4]
  binding signal: 1.46 fold enrichment (6-mer frequency, TF over GST control)
[5]
  binding signal: 1.5 fold enrichment (6-mer frequency, TF over GST control)
[6]
  binding signal: 1.54 fold enrichment (6-mer frequency, TF over GST control)
[7]
  binding signal: 1.36 fold enrichment (6-mer frequency, TF over GST control)
[8]
  binding signal: 1.46 fold enrichment (6-mer frequency, TF over GST control)
[9]
  binding signal: 1.49 fold enrichment (6-mer frequency, TF over GST control)
[10]
  binding signal: 1.44 fold enrichment (6-mer frequency, TF over GST control)
[11]
  binding signal: 1.51 fold enrichment (6-mer frequency, TF over GST control)
[12]
  binding signal: 1.07 fold enrichment (6-mer frequency, TF over GST control)
[13]
  binding signal: 1.47 fold enrichment (6-mer frequency, TF over GST control)
[14]
  binding signal: 1.51 fold enrichment (6-mer frequency, TF over GST control)
[15]
  binding signal: 1.26 fold enrichment (6-mer frequency, TF over GST control)
[16]
  binding signal: 1.47 fold enrichment (6-mer frequency, TF over GST control)
[17]
  binding signal: 1.6 fold enrichment (6-mer frequency, TF over GST control)
[18]
  binding signal: 1.2 fold enrichment (6-mer frequency, TF over GST control)
[19]
  binding signal: 1.58 fold enrichment (6-mer frequency, TF over GST control)
